Data: PubChem BioAssay AID588335 (The Scripps Research Institute Molecular Screening Center, 2011)
Screen size: about 360,000 compounds; about 4,500 (1.2%) were called active. No stated cut-off is given here; in the data, active means inhibition above about 30%; inactive means the rest. The entries come from a sample that favours actives as a whole.

Test: GDH-TPI coupling enzyme inhibitors, primary screen, artefact control for M. tuberculosis FBA inhibitor project, biochemical, absorbance, full deck (AID 588335);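 further: 0% = DMSO wells and 100% = wells lacking the enzyme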
Conditions: GDH-TPI coupled enzyme counterscreen, NADH absorbance; at 4.8 µM; active compounds read high

SMILES | inhibition
COc1ccccc1CCNC(=O)C1CCN(C(=O)/C=C/c2ccccc2)CC1 | 1.82% (inactive)
Cc1ccc(C(=O)NCC(c2cccs2)N(C)C)cc1S(=O)(=O)N1CCOCC1 (stereo not given) | 3.9% (inactive)
O=C(Nc1sc2c(c1-c1nc3ccccc3[nH]1)CCCC2)C1CC1 | 12.9% (inactive)
CCc1ccc(NC2Nc3cc(C)nn3S2)cc1 (stereo not given) | 3.7% (inactive)
C/C(=N\NC(=O)c1cc(-c2ccc(O)cc2)nc2ccccc12)c1cccnc1 | 30.9% (active)
O=C1N/C(=N\N=C\c2ccco2)SC1Cc1ccc(F)cc1 (stereo not given) | 34.3% (active)
Cc1cc(NC(=O)CN2C(=O)NC(C)(CCc3ccccc3)C2=O)no1 (stereo not given) | -0.61% (inactive)
O=C1N=C(N2CCc3ccccc3C2)S/C1=C\c1ccc(O)cc1 | 33.1% (active)
CC(C)Cc1nc(Cl)c(C#N)c2c1CCC2 | -7.66% (inactive)
COc1ccc(CNC(=O)c2ccc(Br)s2)cc1OC | -1.03% (inactive)
O=C(CNC(=O)C(c1ccccc1)c1ccccc1)N/N=C\c1ccc2c(c1)OCO2 | 6.25% (inactive)
CCc1nn(CC(=O)N2CCN(c3cc(C)ccc3C)CC2)c(=O)c2cc3occc3n12 | 3.06% (inactive)
Cn1c(=O)c2c(nc(N3CCCCCC3)n2CC(O)COc2ccc(Cl)cc2)n(C)c1=O (stereo not given) | 3.88% (inactive)
COc1cccc(/C=C/c2ccc3ccccc3n2)c1OC(C)=O | 22.8% (inactive)
CCn1ccnc1CNC(=O)CC1C(=O)NCCN1CCCc1ccccc1 (stereo not given) | 1.04% (inactive)
Cc1cc(C)c2nc3nc(C)cc(C)c3c(N)c2c1 | 4.65% (inactive)
CC1CCN(C2=NC(=O)/C(=C/c3cn[nH]c3-c3ccccc3)S2)CC1 | 33.8% (active)
COc1cc(OC)c(C(=O)NNC(=O)c2ccc(NS(=O)(=O)c3cccs3)cc2)cc1OC | 12.8% (inactive)
O=C(COC(=O)c1ccc(N2CCCC2=O)cc1)c1ccc(OC(F)F)cc1 | 2.55% (inactive)
CCn1cc(/C=C(\NC(=O)c2ccc(C)cc2)C(=O)NCCN2CCOCC2)c2ccccc21 | 40.6% (active)
CCC(=O)Oc1cccc(C(=O)Nc2ccc(-c3nnc(-c4ccco4)o3)cc2)c1 | 35.6% (active)
CCc1c(C)n([O-])c2c([n+]1=O)CCCCC2 | 6.72% (inactive)
CCOC(=O)c1sc(/N=C/Nc2nc(C)c(C(=O)OCC)s2)nc1C | 0.95% (inactive)
Cc1ccc(-n2c(SCC(=O)NCCC3=CCCCC3)nc3n[nH]c(C)c3c2=N)cc1Cl | -1.52% (inactive)

SMILES | inhibition
O=C(CN1C(=O)NC2(CCCCCC2)C1=O)Nc1ccc([N+](=O)[O-])cc1 | 22.4% (inactive)
COc1cccc(NC(=O)COC(=O)/C=C/c2ccco2)c1 | 6.67% (inactive)
CN(Cc1c(F)cccc1Cl)C(=O)COC(=O)Cn1cnc2ccccc2c1=O | 7.14% (inactive)
O=C(NCCCNC(=O)c1ccccc1Cl)c1cnccn1 | -2.33% (inactive)
COc1ccc(CN(C)C(C)C(=O)NC2CCCc3ccccc32)cc1 (stereo not given) | -4.42% (inactive)
COc1cccc(-c2sc3ccc(OC)cc3c2-c2ccc(OCCN3CCCCC3)cc2)c1 | 0.91% (inactive)
COc1cc(OC)c(NS(=O)(=O)c2cn(C)cn2)cc1Cl | -9.45% (inactive)
NC(=O)c1nsc(C(=O)N(CCCN2CCOCC2)C(C(=O)NC2CCCCC2)c2ccc(Cl)cc2)c1N (stereo not given) | 3.02% (inactive)
O=C(Nc1nnc(S(=O)(=O)N2CCCCCC2)s1)c1cccc(Br)c1 | 16.8% (inactive)
C=CCN1C(=O)C(Cc2cccc(Cl)c2)S/C1=N/N=C/c1ccco1 (stereo not given) | 17.9% (inactive)
CCN1C(=O)[C@H]2[C@@H](c3ccccc3)N[C@]3(CCCN(Cc4ccc(C)cc4)C3=O)[C@H]2C1=O | -3.32% (inactive)
Cc1ccccc1-n1c(C)cc(/C=C2\NC(=O)NC2=O)c1C | 32.7% (active)
Cc1ccc(C)c(NC2=NCC(=O)N2c2ccc3c(c2)OCCO3)c1 | -1.83% (inactive)
O=C(CSc1nc(-c2ccco2)cc(C(F)(F)F)n1)N1CCc2ccccc2C1 | 10.9% (inactive)
COc1ccc(/C=C2\SC(=O)N(CCC(=O)NCCCn3ccnc3)C2=O)cc1 | 43.6% (active)
CN1C(CC(=O)Nc2ccc(Br)cc2)c2ccccc2CC1(C)C (stereo not given) | 2.84% (inactive)
COc1ccc(C2CC(=O)Oc3ccc(C(C)(C)C)cc32)cc1 (stereo not given) | 10.2% (inactive)
C=CCNC(=O)COc1coc(CN2CCN(Cc3ccccc3)CC2)cc1=O | -4.97% (inactive)
CCc1ccc(C(=O)COC(=O)c2ccco2)cc1 | -8.19% (inactive)
O=Cc1cn(CCOc2ccc(F)cc2)c2ccccc12 | 7.08% (inactive)
COc1ccc(N2C(=O)/C(=C\c3ccco3)N=C2SCC(N)=O)cc1Cl | 8.83% (inactive)
O=C(Nc1cc(F)ccc1F)c1ccc2c(=O)n3c(nc2c1)CCC3 | 5.36% (inactive)
Cc1cc(C)cc(OCC(=O)NNC(=O)c2cc3ccccc3oc2=O)c1 | 11.9% (inactive)
CC(=O)Nc1nc(C)c(-c2csc(Nc3ccc(S(N)(=O)=O)cc3)n2)s1 | 33.8% (active)

SMILES | inhibition
COc1ccc([C@H]2CC(=O)C=C(/C=C/c3ccc(Cl)cc3)C2)cc1 | 2.59% (inactive)
CN(C(=O)COC(=O)c1cc(=O)[nH]c2ccccc12)C1CCCCC1 | 10.5% (inactive)
CCCCCCCCn1c2c(c(=N)c3c1CCC3)CCCC2 | -7.26% (inactive)
COc1ccc(C(=O)/C=C/c2ccc(-c3ccccc3)cc2)cc1CSCC(=O)O | 37.5% (active)
CCOC(=O)Cn1c(=O)n(Cc2ccc(OC)cc2)c(=O)c2cccnc21 | 5% (inactive)
Nc1ncnc(Nc2cccc(Cl)c2Cl)n1 | 6.09% (inactive)
COc1ccc(/C=N/OCc2ccccc2C#N)c(OC)c1 | -3.57% (inactive)
Cc1csc(Nc2ccc(Cl)cc2)[n+]1-c1ccc(Cl)cc1 | 2.24% (inactive)
Cc1sc(NC(=O)C2=COCCO2)c(C#N)c1C | 13.8% (inactive)
CCOC(=O)c1nc(Nc2ccc(C(=O)OC)cc2)c2ccccc2n1 | 33.2% (active)
CCOc1cc(/C=C2\SC(N3CCCC(C)C3)=NC2=O)ccc1O (stereo not given) | 14.5% (inactive)
CN(C)Cc1ccc(F)cc1Sc1cc(Cl)ccc1Cl | 6.23% (inactive)
Fc1cc(Br)ccc1NC(=S)Nc1cccnc1 | -0.63% (inactive)
CCN(CC)c1ccc(/C=N/Nc2nc(C)cc(=O)[nH]2)cc1 | 37.7% (active)
COc1ccccc1CNC(=O)COn1nnc2ccc(S(=O)(=O)N3CCOCC3)cc21 | -5.57% (inactive)
C/C(=N\NS(=O)(=O)c1cccc([N+](=O)[O-])c1)c1cc2ccccc2o1 | 22.8% (inactive)
Cc1c(-c2nn(C)c(=O)c3ccccc23)oc2ccc(F)cc2c1=O | 18% (inactive)
CC(C)=CCCC(C)CN1CCC(n2nccc2NC(=O)c2ccccc2)CC1 (stereo not given) | -14.4% (inactive)
C=CCn1c(=NC(=O)c2cccs2)sc2cc(NC(C)=O)ccc21 | 31.8% (active)
Cc1ccc(-c2csc(C(C#N)=C(O)CN3CCN(C(=O)c4ccco4)CC3)n2)cc1 | 21.6% (inactive)
Cc1ccc2c(O)c(Cc3ccccc3)c(=O)[nH]c2n1 | 12.7% (inactive)
CC(=O)c1sc(N/N=C/c2ccc(C(C)C)cc2)nc1C | 8.98% (inactive)
Oc1ccc(C2Nc3cccc4cccc(c34)N2)cc1 | 32.9% (active)
Cc1ccc2cc(/C=N/NC(=O)[C@@H]3CCCN3)c(Cl)nc2c1 | 33.2% (active)

SMILES | inhibition
CCSC(C)CC1C/C(=N/O)c2c(C)noc2C1 (stereo not given) | -6.62% (inactive)
COc1ccc(C(N)c2csc(NC(=O)Nc3cccc(C(F)(F)F)c3)n2)cc1 (stereo not given) | -1.33% (inactive)
COc1ccc2[nH]c3c(c2c1)CCN1C(=O)C(CC(=O)NCc2cccc(C(F)(F)F)c2)C[C@H](C(=O)N2CCOCC2)[C@@]31C (stereo not given in full) | -0.94% (inactive)
Cc1[nH]n(C)c(=O)c1C(=O)c1c(-c2c(Cl)cccc2Cl)noc1C | 10.3% (inactive)
CN1CCN(CCNC(=O)Nc2ccccc2[N+](=O)[O-])CC1 | 1.97% (inactive)
C/C(=N\NC(=O)c1cccc([N+](=O)[O-])c1)c1cccnc1 | 3.57% (inactive)
CCOc1ccc2ccccc2c1/C=N/NC(=O)c1c(C)cc(C)[nH]c1=O | 11.8% (inactive)
COC(=O)c1sc2[nH]c(=S)n(N)c(=O)c2c1C | 31.6% (active)
Nc1cc(C(=O)N2CCN(c3ccccc3Cl)CC2)ccc1N1CC2CC(C1)c1cccc(=O)n1C2 (stereo not given) | 8.04% (inactive)
COc1ccc(/C=C/C(=O)Nc2ccc3c(c2)OCCO3)cc1OC | 33.3% (active)
Cc1noc(C)c1CSc1nc2cc(S(=O)(=O)N3CCOCC3)ccc2o1 | 0% (inactive)
O=C(Cn1cc2c(n1)CCCCC2)NCCN1CCOCC1 | -6.93% (inactive)
Cc1ccc(N=C2NC(=O)c3cccc([N+](=O)[O-])c32)cc1 | 13.5% (inactive)
FC(F)(F)c1ccc2c3n(nc2c1)CCN=C3c1ccc(Cl)cc1 | 9.17% (inactive)
CCOC(=O)c1ccc(COC(=O)c2cc(=O)[nH]c3ccccc23)o1 | 7.46% (inactive)
C1=C(N2CCOCC2)/C(=C/c2nc3ccccc3[nH]2)CC1 | 34.8% (active)
CCCCC1S/C(=N/N=C/c2cccs2)NC1=O (stereo not given) | 23.8% (inactive)
COCCn1cnnc1SCC(=O)Nc1cccc(S(=O)(=O)N2CCCCC2)c1 | -5.42% (inactive)
CC(=O)Nc1ccc(S(=O)(=O)Nc2nc3n(n2)C(c2ccccc2)CC(=O)N3)cc1 (stereo not given) | 0.72% (inactive)
Cc1cc(C)c(C)c(S(=O)(=O)N2CCN(C(=O)c3ccc4c(=O)n5c(nc4c3)CCC5)CC2)c1C | 5.92% (inactive)
CCN(CC)C(=O)c1sc(NC(=O)c2ccco2)c(C#N)c1C | 33.3% (active)
O=C(O)/C=C\C(=O)Nc1ccc(OCc2ccccc2)cc1 | 5.18% (inactive)
COc1ccc(NC(=O)C2=CC(c3ccc(OC)c(OC)c3)=NS(=O)(=O)N2C)cc1 | 32.7% (active)
